Measured values as given in ChEMBL document CHEMBL1961873, “Compounds: GSK PKIS; Assays: Nanosyn kinase panel” (2012).
“And” between values parts separate entries of the source, which are not always exact repeats. Identical values can stand only once.

What was measured:
[1] = target: Calcium/calmodulin-dependent protein kinase type II subunit alpha (Homo sapiens) (UniProt Q9UQM7); details: at 1 µM;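 also: reported value is a mean percent inhibition of CAMK2A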
[2] = target: Calcium/calmodulin-dependent protein kinase type II subunit delta (Homo sapiens) (UniProt Q13557); details: at 0.1 µM
Chain of Calcium/calmodulin-dependent protein kinase type II subunit delta (Homo sapiens) (Q13557 whole entry): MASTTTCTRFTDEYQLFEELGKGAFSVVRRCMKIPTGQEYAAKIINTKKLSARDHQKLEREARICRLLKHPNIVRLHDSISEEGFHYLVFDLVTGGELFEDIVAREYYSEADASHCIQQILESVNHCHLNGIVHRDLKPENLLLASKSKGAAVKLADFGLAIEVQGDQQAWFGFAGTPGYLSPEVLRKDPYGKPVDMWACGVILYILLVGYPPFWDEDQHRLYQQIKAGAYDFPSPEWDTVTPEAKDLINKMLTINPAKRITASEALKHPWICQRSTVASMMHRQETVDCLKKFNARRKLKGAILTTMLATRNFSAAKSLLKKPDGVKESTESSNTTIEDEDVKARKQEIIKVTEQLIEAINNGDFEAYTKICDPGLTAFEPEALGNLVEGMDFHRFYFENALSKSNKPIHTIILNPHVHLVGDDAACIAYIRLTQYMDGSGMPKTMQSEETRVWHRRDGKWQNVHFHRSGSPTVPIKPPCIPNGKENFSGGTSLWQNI

[3] = target: Calcium/calmodulin-dependent protein kinase type II subunit delta (Homo sapiens) (UniProt Q13557); details: at 1 µM
[4] = target: T1, Calcium/calmodulin-dependent protein kinase type IV (Homo sapiens) (UniProt Q16566); details: at 0.1 µM
T1 sequence (whole entry): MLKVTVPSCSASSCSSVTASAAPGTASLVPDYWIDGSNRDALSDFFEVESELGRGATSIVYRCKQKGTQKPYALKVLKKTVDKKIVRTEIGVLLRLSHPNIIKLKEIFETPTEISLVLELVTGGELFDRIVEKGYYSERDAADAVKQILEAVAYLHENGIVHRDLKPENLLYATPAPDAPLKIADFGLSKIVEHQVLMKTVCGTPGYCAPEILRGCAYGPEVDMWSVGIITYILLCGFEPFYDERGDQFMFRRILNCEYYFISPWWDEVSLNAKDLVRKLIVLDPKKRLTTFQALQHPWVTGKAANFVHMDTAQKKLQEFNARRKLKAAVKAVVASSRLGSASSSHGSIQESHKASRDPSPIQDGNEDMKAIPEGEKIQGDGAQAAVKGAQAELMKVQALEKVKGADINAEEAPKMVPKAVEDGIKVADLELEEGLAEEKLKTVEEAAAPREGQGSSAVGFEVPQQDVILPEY

[5] = target: T1, Calcium/calmodulin-dependent protein kinase type IV (Homo sapiens); details: at 1 µM
[6] = target: T2, Serine/threonine-protein kinase Chk1 (Homo sapiens) (UniProt O14757); details: at 0.1 µM
T2 sequence (whole entry): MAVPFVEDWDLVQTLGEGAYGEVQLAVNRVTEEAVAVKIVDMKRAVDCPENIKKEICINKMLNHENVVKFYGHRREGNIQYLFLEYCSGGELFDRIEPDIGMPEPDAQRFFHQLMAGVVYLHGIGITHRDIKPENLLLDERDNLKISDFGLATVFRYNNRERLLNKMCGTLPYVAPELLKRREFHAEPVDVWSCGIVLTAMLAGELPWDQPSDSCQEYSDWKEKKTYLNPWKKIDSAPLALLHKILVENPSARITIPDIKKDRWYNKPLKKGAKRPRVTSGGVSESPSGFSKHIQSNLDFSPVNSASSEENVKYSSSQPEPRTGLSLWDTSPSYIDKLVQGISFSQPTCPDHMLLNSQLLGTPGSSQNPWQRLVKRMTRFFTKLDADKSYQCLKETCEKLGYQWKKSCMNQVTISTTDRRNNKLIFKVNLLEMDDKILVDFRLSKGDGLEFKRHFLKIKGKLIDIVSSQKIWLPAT

[7] = target: T2, Serine/threonine-protein kinase Chk1 (Homo sapiens); details: at 1 µM
[8] = target: Serine/threonine-protein kinase Chk2 (Homo sapiens) (UniProt O96017); details: at 0.1 µM
Chain of Serine/threonine-protein kinase Chk2 (Homo sapiens) (O96017 whole entry): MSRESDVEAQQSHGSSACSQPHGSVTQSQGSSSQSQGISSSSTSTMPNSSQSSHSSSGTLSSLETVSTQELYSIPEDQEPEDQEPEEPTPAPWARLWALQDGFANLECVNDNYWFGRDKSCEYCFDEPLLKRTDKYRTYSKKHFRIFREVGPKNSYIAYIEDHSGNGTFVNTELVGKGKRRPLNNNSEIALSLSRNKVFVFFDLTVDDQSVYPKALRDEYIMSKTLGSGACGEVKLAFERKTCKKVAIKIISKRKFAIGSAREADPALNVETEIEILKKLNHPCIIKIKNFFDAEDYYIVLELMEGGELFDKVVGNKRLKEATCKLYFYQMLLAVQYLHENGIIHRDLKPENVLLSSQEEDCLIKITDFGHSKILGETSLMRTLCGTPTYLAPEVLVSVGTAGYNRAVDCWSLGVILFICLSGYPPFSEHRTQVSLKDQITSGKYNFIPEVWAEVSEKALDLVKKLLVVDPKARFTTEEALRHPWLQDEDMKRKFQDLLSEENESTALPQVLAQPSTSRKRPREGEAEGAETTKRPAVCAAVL

[9] = target: Serine/threonine-protein kinase Chk2 (Homo sapiens) (UniProt O96017); details: at 1 µM
[10] = target: Death-associated protein kinase 1 (Homo sapiens) (UniProt P53355); details: at 0.1 µM
Chain of Death-associated protein kinase 1 (Homo sapiens) (P53355 whole entry, looked up): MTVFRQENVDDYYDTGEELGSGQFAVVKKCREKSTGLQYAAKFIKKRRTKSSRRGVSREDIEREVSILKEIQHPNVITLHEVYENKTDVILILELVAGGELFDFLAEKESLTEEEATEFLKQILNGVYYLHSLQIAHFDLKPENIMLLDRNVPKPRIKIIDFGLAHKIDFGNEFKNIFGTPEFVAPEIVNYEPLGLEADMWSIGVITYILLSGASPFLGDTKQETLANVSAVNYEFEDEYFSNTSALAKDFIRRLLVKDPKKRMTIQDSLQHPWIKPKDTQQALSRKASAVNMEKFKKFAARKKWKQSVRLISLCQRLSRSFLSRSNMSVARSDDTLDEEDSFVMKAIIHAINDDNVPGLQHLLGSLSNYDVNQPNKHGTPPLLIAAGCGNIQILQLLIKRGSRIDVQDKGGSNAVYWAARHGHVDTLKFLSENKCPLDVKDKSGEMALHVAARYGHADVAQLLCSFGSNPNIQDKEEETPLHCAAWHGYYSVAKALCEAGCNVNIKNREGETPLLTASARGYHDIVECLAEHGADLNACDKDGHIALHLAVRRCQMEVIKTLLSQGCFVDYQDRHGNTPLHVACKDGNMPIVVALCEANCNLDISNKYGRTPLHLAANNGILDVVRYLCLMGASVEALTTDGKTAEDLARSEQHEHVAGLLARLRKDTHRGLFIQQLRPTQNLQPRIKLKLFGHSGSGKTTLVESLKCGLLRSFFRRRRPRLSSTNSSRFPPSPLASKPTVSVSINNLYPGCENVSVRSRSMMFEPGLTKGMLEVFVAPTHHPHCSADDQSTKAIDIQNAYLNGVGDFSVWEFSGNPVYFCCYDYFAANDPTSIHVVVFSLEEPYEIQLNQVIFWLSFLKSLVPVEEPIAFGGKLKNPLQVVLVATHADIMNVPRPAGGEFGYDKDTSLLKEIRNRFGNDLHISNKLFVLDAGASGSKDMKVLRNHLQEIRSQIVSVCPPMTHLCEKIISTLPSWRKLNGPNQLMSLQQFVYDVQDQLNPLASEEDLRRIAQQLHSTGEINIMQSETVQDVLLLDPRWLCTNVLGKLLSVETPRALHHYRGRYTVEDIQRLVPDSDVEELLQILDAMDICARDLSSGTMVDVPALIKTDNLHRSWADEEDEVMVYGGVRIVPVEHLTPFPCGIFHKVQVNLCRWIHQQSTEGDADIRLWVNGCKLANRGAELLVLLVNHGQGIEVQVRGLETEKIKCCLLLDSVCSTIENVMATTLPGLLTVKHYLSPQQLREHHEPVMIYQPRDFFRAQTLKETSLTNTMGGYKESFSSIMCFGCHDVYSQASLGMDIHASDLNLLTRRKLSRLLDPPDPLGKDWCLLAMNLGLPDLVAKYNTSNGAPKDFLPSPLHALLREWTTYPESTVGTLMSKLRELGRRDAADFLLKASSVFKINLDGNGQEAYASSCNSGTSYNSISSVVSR

[11] = target: Death-associated protein kinase 1 (Homo sapiens) (UniProt P53355); details: at 1 µM
[12] = target: T3, Serine/threonine-protein kinase DCLK2 (Homo sapiens) (UniProt Q8N568); details: at 0.1 µM
T3 sequence (whole entry): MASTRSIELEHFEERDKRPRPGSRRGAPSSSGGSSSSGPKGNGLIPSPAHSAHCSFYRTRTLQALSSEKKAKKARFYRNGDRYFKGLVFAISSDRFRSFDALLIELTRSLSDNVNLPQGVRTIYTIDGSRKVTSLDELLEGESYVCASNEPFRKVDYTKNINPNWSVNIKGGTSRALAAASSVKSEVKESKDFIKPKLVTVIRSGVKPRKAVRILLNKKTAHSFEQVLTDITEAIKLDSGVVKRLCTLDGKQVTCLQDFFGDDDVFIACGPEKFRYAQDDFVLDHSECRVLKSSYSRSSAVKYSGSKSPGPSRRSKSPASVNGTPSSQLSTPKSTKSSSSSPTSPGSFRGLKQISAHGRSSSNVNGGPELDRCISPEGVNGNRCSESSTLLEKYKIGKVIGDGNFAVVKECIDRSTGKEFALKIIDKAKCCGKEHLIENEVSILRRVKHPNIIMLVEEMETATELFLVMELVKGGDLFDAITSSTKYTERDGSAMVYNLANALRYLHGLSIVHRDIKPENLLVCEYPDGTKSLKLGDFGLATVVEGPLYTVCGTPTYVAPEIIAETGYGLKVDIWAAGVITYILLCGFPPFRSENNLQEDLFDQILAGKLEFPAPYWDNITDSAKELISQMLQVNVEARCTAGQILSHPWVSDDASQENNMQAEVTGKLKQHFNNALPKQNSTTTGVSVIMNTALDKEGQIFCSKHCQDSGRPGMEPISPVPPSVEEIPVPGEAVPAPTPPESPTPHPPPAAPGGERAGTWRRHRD

[13] = target: T3, Serine/threonine-protein kinase DCLK2 (Homo sapiens); details: at 1 µM
[14] = target: MAP kinase-activated protein kinase 2 (Homo sapiens) (UniProt P49137); details: at 0.1 µM
[15] = target: MAP kinase-activated protein kinase 2 (Homo sapiens) (UniProt P49137); details: at 1 µM
[16] = target: MAP kinase-activated protein kinase 3 (Homo sapiens) (UniProt Q16644); details: at 0.1 µM
Chain of MAP kinase-activated protein kinase 3 (Homo sapiens) (Q16644 whole entry, looked up): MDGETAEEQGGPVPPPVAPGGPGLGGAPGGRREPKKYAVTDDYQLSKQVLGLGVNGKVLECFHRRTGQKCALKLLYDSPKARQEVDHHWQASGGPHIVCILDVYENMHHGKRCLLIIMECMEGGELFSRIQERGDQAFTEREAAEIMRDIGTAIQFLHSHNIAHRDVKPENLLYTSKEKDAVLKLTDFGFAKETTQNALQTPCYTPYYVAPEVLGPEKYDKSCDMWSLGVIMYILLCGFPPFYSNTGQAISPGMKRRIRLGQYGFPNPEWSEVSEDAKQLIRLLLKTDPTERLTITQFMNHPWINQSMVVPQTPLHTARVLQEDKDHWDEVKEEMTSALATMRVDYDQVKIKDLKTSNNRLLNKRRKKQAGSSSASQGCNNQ

[17] = target: MAP kinase-activated protein kinase 3 (Homo sapiens) (UniProt Q16644); details: at 1 µM
[18] = target: Serine/threonine-protein kinase MARK1 (Homo sapiens) (UniProt Q9P0L2); details: at 0.1 µM
Chain of Serine/threonine-protein kinase MARK1 (Homo sapiens) (Q9P0L2 whole entry, looked up): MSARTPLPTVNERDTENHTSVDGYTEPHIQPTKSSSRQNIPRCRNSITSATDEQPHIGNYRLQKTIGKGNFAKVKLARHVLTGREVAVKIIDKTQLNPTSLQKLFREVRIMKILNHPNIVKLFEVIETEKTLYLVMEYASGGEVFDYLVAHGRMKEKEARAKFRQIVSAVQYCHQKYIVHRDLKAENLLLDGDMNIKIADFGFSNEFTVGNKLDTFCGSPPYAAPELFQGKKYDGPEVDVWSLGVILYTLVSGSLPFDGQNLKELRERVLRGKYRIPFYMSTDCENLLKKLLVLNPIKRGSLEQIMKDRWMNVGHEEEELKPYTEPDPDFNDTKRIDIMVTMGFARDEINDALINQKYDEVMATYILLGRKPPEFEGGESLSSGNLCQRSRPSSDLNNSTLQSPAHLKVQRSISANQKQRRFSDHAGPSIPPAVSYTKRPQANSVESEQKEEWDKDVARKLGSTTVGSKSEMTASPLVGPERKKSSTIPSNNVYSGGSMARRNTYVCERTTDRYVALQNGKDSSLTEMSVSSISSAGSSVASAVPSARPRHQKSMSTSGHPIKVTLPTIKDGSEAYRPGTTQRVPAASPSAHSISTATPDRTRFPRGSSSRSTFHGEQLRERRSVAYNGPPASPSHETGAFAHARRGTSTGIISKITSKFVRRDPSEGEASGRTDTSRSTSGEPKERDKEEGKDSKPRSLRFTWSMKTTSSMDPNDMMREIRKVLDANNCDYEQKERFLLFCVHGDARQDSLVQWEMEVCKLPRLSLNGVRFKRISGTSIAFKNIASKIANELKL

[19] = target: Serine/threonine-protein kinase MARK1 (Homo sapiens) (UniProt Q9P0L2); details: at 1 µM
[20] = target: MAP/microtubule affinity-regulating kinase 3 (Homo sapiens) (UniProt P27448); details: at 0.1 µM;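 also: mean percent inhibition of MARK3 kinase activity, measured within the GSK PKIS screening panel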
Chain of MAP/microtubule affinity-regulating kinase 3 (Homo sapiens) (P27448 whole entry, looked up): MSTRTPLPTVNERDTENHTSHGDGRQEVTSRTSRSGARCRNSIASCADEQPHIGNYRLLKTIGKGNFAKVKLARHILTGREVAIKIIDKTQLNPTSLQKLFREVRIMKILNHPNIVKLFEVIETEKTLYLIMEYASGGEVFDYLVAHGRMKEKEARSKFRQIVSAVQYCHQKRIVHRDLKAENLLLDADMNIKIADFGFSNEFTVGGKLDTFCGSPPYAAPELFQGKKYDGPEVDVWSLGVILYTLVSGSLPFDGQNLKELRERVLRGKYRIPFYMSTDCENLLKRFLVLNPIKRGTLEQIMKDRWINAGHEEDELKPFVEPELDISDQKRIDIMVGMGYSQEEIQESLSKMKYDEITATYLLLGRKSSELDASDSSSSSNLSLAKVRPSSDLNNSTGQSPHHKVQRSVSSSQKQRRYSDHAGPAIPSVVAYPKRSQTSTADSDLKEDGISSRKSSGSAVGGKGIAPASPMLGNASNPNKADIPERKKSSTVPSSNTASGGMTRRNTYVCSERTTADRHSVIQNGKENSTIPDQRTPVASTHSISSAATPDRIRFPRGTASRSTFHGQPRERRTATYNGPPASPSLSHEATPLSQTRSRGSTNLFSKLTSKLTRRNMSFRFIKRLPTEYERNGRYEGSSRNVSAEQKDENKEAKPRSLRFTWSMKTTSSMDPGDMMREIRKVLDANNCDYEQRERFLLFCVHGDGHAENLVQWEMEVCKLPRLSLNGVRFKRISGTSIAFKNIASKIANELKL

Chain of Calcium/calmodulin-dependent protein kinase type II subunit alpha (Homo sapiens) (Q9UQM7 whole entry): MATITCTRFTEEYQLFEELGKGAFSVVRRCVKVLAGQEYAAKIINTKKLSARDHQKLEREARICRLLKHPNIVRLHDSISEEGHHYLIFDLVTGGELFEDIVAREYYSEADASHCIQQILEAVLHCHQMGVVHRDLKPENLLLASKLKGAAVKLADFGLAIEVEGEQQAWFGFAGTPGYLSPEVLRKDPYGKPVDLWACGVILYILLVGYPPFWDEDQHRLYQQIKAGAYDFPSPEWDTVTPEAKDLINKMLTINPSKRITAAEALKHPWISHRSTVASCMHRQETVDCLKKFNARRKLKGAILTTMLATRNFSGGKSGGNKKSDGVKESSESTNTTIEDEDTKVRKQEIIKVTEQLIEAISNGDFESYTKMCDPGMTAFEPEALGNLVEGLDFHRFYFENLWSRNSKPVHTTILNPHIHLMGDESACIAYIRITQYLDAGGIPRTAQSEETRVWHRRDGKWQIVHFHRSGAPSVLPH

SMILES	inhibition [1]	inhibition [2]	inhibition [3]	inhibition [4]	inhibition [5]	inhibition [6]	inhibition [7]	inhibition [8]	inhibition [9]	inhibition [10]	inhibition [11]	inhibition [12]	inhibition [13]	inhibition [14]	inhibition [15]	inhibition [16]	inhibition [17]	inhibition [18]	inhibition [19]	inhibition [20]
CCCNc1cccc(-n2ncc3c(N/N=C/c4ccncc4)ncnc32)c1	3.36%	1.11%	1.17%	-2.8%	-3.1%	-4.03%	-5.65%	-4.06%	0.34%	-6.43%	-8.41%	6.83%	2.98%	-2.72%	-2.37%	-5.26%	-4.82%	2.01%	10.3%	3.4%
COc1ccc(-c2nn3ncccc3c2-c2ccnc(Nc3ccc(F)c(F)c3)n2)cc1	4.43%	3.14%	7.4%	-3.18%	-4.79%	3.76%	8.64%	6.74%	7.89%	4.63%	6.8%	1.7%	0.5%	2.31%	2.82%	16.8%	32.5%	4.53%	8.38%	4.11%
c1cnn2ncc(-c3ccnc(NCCCN4CCOCC4)n3)c2c1	6.81%	3.65%	3.72%	-0.02%	-0.41%	0.25%	1.83%	2.74%	3.47%	-0.4%	-0.07%	1.46%	1.43%	1.81%	2.19%	4.59%	4.86%	1.78%	5.05%	2.58%
CN(c1ccc(NC(=O)NCCN2CCOCC2)cc1)c1ccnc(Nc2ccc(CS(C)(=O)=O)cc2)n1	1.11%	1.06%	3.97%	-3.18%	-5.39%	4.02%	3.14%	2.01%	6.85%	4.05%	4.97%	0.85%	0.61%	1.97%	2.7%	2.92%	3.83%	2.9%	7.21%	2.81%
Cn1c(-c2nonc2N)nc2cnccc21	1.59%	2.9%	4.76%	2.54%	2.02%	1.55%	2.48%	2.16%	3.21%	2.36%	2.42%	0%	5.3%	1.66%	1.06%	3.29%	2.75%	3.2%	7.22%	0.25%
Nc1nccc(-c2c(-c3ccc(F)cc3)ncn2C2CCNCC2)n1	-5.1% and -1.06%	-3.9% and -0.18%	1.49% and 0.43%	0% and 0.8%	-2.13% and 0%	-2.55% and 0.68%	-3.32% and -2.24%	-2.81% and -0.53%	-2.65% and -0.65%	-2.18% and -0.72%	-3.07% and -0.77%	1.18% and 0.52%	-2.79% and 3.76%	-1.56% and -0.23%	-1.96% and -0.84%	27.6% and 29.5%	34.1% and 34.6%	-0.83% and 1.71%	-0.5% and 1.51%	-0.05% and -0.2%
O=C(O[C@H]1CN[C@H](C#Cc2cc3ncnc(Nc4ccc5c(cnn5Cc5ccccc5)c4)c3s2)C1)N1CCOCC1	-1.88%	0.73%	0.8%	0.67%	-0.25%	0.36%	-0.07%	-1.25%	0.86%	-0.35%	-1.55%	-2.27%	-1.86%	-0.79%	-0.97%	0%	-0.37%	0.33%	3.97%	-1.73%
Cc1ccc(-c2cc3c(NC(=O)C4CC4)ncnc3o2)cc1	4.25%	3.37%	3.7%	-0.74%	30.3%	-0.37%	3.47%	2.56%	5.07%	3.63%	4.66%	1.46%	0.28%	1.78%	1.3%	2.67%	2.29%	5.62%	5.21%	3.78%
CC1(C)CC(n2cnc(-c3ccc(F)cc3)c2-c2ccnc(N)n2)CC(C)(C)N1	-1.67%	0.69%	-0.31%	0.52%	-0.57%	-3.33%	-6.27%	-4.96%	-4.4%	-7.58%	-7.03%	2.01%	-7.74%	-2.49%	-2.73%	21.4%	26.4%	1.88%	0.57%	1.34%
Fc1cccc(COc2ccc(Nc3ncncc3C#Cc3ccccc3)cc2Cl)c1	3.65%	2.79%	2.05%	-2.29%	-4.84%	3.29%	5.99%	3.47%	5.22%	5.08%	5.6%	1.92%	-0.09%	2.63%	2.47%	4.72%	6.08%	4.09%	5.61%	4.58%
CS(=O)(=O)CCNCc1ccoc1-c1ccc2ncnc(Nc3ccc(OCc4ccccc4)cc3)c2c1	0.09%	0.18%	-0.44%	-0.43%	-1.35%	0.86%	-2.73%	1.56%	8.55%	-0.21%	-0.75%	-1.49%	-0.03%	-0.61%	-0.91%	0.57%	0.18%	-0.89%	1.23%	-2.66%
COc1cc(Nc2ncc(-c3ccccc3)o2)cc(OC)c1	1.52%	3.94%	7.34%	-1.03%	-1.65%	1.69%	0.7%	4.6%	5.38%	2.51%	-0.73%	1.65%	1.7%	2.4%	1.2%	3.76%	3.61%	1.26%	4.72%	3.35%
COc1ccc2ncn(-c3cc(O[C@H](C)c4ccccc4C(F)(F)F)c(C(N)=O)s3)c2c1	0.95%	-0.5%	5.44%	1.4%	3.11%	1.46%	0.47%	-1.28%	-0.25%	-0.67%	-2.31%	-0.78%	-1.64%	-0.39%	-0.49%	-0.9%	-0.93%	0.76%	5.8%	-0.92%
